Among the data in PubChem BioAssay (Tox21) are outcome and Potency values, retold here.

Inconclusive results are not listed. Unmarked numbers belong to inactive results. Calls of active or inactive are those of the source. Unless noted, calls follow the shape of the dose curve; as a rule, active = well fitted curve in the direction sought with a large enough effect in the repeat runs; inconclusive = weak or mixed curves; inactive = no such curve, though single readings can be large; an effect the other way counts as inactive or inconclusive.

Assay [1] is described as follows: qHTS assay to identify small molecule antagonists of the vitamin D receptor (VDR) signaling pathway - cell viability counter screen (AID 743225). Also: nearly all actives have a fitted effect of over 50% in size. In short, it runs like this: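 Read-out: CellTiter-Glo luminescence measured 30 min after reagent addition at room temperature. Cells were VDR-bla HEK 293T exposed 16 h at 37C, 5% CO2, to compound with 3 nM final calcitriol agonist.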

Assay [2] can be described thus: qHTS assay to identify small molecule agonists of the NFkB signaling pathway - cell viability counter screen (AID 1159515; calls by dose curve; also: series mostly up to about 61 µM; nearly all actives have a fitted effect of over 55% in size). In short, it runs like this:
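Parallel cytotoxicity counter screen in ME-180 cells carrying an NFkB-response-element beta-lactamase reporter, 2,000 cells/well. Compound exposure lasted 5 hr at 37 C, 5% CO2. Cell viability was quantified by CellTiter-Glo luminescence.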

A short description of assay [3]: qHTS assay to identify small molecule agonists of the endoplasmic reticulum stress response signaling pathway - cell viability counter screen (AID 1159517; calls by dose curve;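 also: HeLa cells carrying an ER stress response element beta-lactamase reporter; series mostly up to about 61 µM; nearly all actives have a fitted effect of over 50% in size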). Put shortly:
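Steps: seed 1,500 ESRE-bla HeLa cells per well; incubate overnight at 37 C, 5% CO2; add compounds in DMSO for 5 hr; run FRET substrate 2 hr RT; add CellTiter-Glo, wait 30 min, read luminescence.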

The nature of assay [4]: qHTS assay to identify small molecule antagonists of the retinoid-related orphan receptor gamma (ROR-gamma) signaling pathway - cell viability counter screen (AID 1159520). Also: nearly all actives have a fitted effect of over 50% in size. Put shortly:
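Tet-on ROR gamma CHO cells were given compounds for 2 hr, then doxycycline hyclate at 1 uM final, and incubated 16 hr at 37 C. Viability was measured as ATP content by CellTiter-Glo luminescence.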

Assay [5] has as its target Nuclear receptor ROR-gamma (Homo sapiens) (UniProt P51449). Briefly: qHTS assay to identify small molecule antagonists of the retinoid-related orphan receptor gamma (ROR-gamma) signaling pathway (AID 1159521;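 also: CHO cells with doxycycline inducible ROR-gamma driving an RORE luciferase reporter; top concentration of the series differs between compounds; nearly all actives have a fitted effect of over 50% in size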). Put shortly: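 CHO Tet-on RORγ, RORE-luc reporter. Cpd 2 h pre-incubation, then dox hyclate 1 uM final, 16 h, 37 C/5% CO2. ONE-Glo luminescence; decrease = antagonist.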

Assay [6] is described as follows: qHTS assay to identify small molecule agonists of the AP-1 signaling pathway - cell viability counter screen (AID 1159525; calls by dose curve; also: nearly all actives have a fitted effect of over 55% in size). In short, it runs like this: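 Same-well cytotoxicity counter screen of the Tox21 10K library in ME-180 cells. The readout is ATP-dependent luminescence after 5 h compound treatment. Data are normalised to DMSO and tetra n-octyl ammonium bromide controls.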

The nature of assay [7]: qHTS assay to identify small molecule agonists of the AP-1 signaling pathway (AID 1159526; calls by dose curve).
In assay [8] the target is Retinoic acid receptor RXR-alpha (Homo sapiens) (UniProt P19793). Briefly: qHTS assay to identify small molecule agonists of the RXR signaling pathway (AID 1159527; calls by dose curve; also: nearly all actives have a fitted effect of over 35% in size). In short, it runs like this: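 Read-out: beta-lactamase FRET ratio (405 nm excitation, 460 and 530 nm emission) after 2 hr substrate loading at room temperature. Cells were RXR-alpha-UAS-bla HEK 293T treated with compounds for 16 hr in 2% charcoal-stripped FBS medium.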
Sequence of Retinoic acid receptor RXR-alpha (Homo sapiens) (P19793 whole entry, looked up): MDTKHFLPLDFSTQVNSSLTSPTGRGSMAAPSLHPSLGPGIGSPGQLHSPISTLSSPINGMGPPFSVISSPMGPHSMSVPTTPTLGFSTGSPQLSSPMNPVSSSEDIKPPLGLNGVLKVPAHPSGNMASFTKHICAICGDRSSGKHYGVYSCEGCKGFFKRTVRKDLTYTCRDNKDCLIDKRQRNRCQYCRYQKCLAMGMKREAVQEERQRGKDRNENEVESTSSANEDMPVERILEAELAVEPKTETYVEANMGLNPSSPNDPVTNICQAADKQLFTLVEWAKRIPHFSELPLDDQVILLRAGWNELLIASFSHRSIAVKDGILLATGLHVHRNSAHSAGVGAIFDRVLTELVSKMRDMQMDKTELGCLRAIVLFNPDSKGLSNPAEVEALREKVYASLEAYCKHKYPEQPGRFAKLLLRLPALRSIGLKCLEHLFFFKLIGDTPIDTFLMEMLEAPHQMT

Assay [9] is described as follows: qHTS assay to identify small molecule agonists of the RXR signaling pathway - cell viability counter screen (AID 1159529). Put shortly: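 HEK 293T RXRa-bla cells, 2% CS-FBS; 5 h settle; cpd 16 h 37 C, 5% CO2; CellTiter-Glo 30 min RT, luminescence. Tetraoctyl ammonium bromide as positive control.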
Assay [10] is described as follows: qHTS assay to identify small molecule antagonists of the retinoid acid receptor (RAR) signaling pathway - cell viability counter screen (AID 1159551). Also: nearly all actives have a fitted effect of over 35% in size. Put shortly:
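ATP-based viability, C3RL4 cells, 6 h at 37 C with 1 uM final retinol co-added after compound; luminescence read 30 min post CellTiter-Glo, RT.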

A short description of assay [11]: qHTS assay to identify small molecule antagonists of the retinoic acid receptor (RAR) signaling pathway (AID 1159552; also: nearly all actives have a fitted effect of over 50% in size). Put shortly:
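Cells of the C3RL4 line were seeded, incubated overnight, then dosed with compounds in DMSO followed immediately by retinol (1 uM final). Six hours later luciferase detection reagent went in; signal was measured after 30 min at RT.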

Assay [12] is described as follows: qHTS assay to identify small molecule antagonists of the estrogen related receptor (ERR) signaling pathway from Tox21 library - cell viability counter screen (AID 1224834). Also: nearly all actives have a fitted effect of over 30% in size. In short, it runs like this: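 Compounds in DMSO were pinned onto ERR cells that had been incubated for 6 h, and the plates were held at 37 C for 17.5 h. CellTiter-Fluor reagent was then added and fluorescence was measured after 30 min.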

The target of assay [13] is Luciferin 4-monooxygenase (Photinus pyralis) (UniProt P08659). Briefly: qHTS assay to identify small molecule inhibitors of firefly luciferase (AID 1224835). Also: nearly all actives have a fitted effect of over 25% in size. Also: potency is read from the fitted curve at half-maximal effect. In short, it runs like this:
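Biochemical qHTS: compounds run as interplate titrations against purified firefly enzyme, with D-luciferin and ATP each at its KM concentration. Light output recorded by CCD imaging.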

Assay [14] is described as follows: qHTS assay to identify small molecule agonists of the constitutive androstane receptor (CAR) signaling pathway - cell viability counter screen (AID 1224836). Also: series mostly up to about 92 µM; nearly all actives have a fitted effect of over 45% in size. In short, it runs like this: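 HepG2-CYP2B6-hCAR, 2500 cells/well, 4 h pre-incubation; cpd 15 conc + PK11195 0.75 uM final; 23 h, 37 C/5% CO2; CellTiter-Fluor, fluorescence.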
The nature of assay [15]: qHTS assay to identify small molecule antagonists of the constitutive androstane receptor (CAR) signaling pathway - cell viability counter screen (AID 1224837). Also: series mostly up to about 92 µM; nearly all actives have a fitted effect of over 45% in size. In short, it runs like this:
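Cells are seeded, rested 4 hr at 37 C/5% CO2, dosed with compound (15-point series) and 50 nM CITCO, incubated a further 23 hr, and then CellTiter-Fluor reagent is added before fluorescence is read. The line is HepG2 with stable hCAR and CYP2B6-2.2kb.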

Assay [16] has as its target Nuclear receptor subfamily 1 group I member 3 (Homo sapiens) (UniProt Q14994). Briefly: qHTS assay to identify small molecule antagonists of the constitutive androstane receptor (CAR) signaling pathway (AID 1224838).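 Also: HepG2 cells stably expressing hCAR with CYP2B6 luciferase reporter stimulated by CITCO; nearly all actives have a fitted effect of over 40% in size.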 Put shortly:
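Luminescence from a CYP2B6-2.2kb promoter reporter in hCAR-expressing HepG2 cells reflects CAR signaling. Cells received compounds at 15 concentrations and 50 nM CITCO (final), then incubated 24 h at 37 C/5% CO2.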

Assay [17] is described as follows: qHTS assay to identify small molecule antagonists of the estrogen related receptor signaling pathway with the pleiotropic PPARgamma coactivator (PGC) from Tox21 10K library - cell viability counter screen (AID 1224840; active = well fitted cell-killing curve with a large enough effect in the repeat runs, not every such curve was filed as active; also: nearly all actives have a fitted effect of over 40% in size). Put shortly: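 Cell viability is measured by CellTiter-Fluor fluorescence in PGC/ERR cells that receive compounds after a 6-hour attachment period and are then incubated 17.5 hours at 37 C.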

The nature of assay [18]: qHTS assay to identify small molecule agonists of the retinoic acid receptor (RAR) signaling pathway (AID 1159553). In short, it runs like this:
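Quantitative high-throughput format: the Tox21 10K library was tested on C3RL4 RARE-luciferase cells for 6 hr at 37 C and 5% CO2, with luminescence measured after a 30 min room-temperature reagent step.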

Assay [19] addresses Nuclear receptor subfamily 1 group I member 3 (Homo sapiens) (UniProt Q14994). Kind of assay: qHTS assay to identify small molecule agonists of the constitutive androstane receptor (CAR) signaling pathway (AID 1224839).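 Also: HepG2 cells stably carrying human CAR and a CYP2B6 luciferase reporter; series mostly up to about 92 µM; nearly all actives have a fitted effect of over 15% in size.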 In short, it runs like this: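 HepG2-CYP2B6-hCAR cells, 2500/well, 4 h pre-incubation; compounds 15 conc.; PK11195 0.75 uM final; 24 h, 37 C/5% CO2; ONE-Glo luciferase read.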

Sequence of Nuclear receptor subfamily 1 group I member 3 (Homo sapiens) (Q14994 whole entry, looked up): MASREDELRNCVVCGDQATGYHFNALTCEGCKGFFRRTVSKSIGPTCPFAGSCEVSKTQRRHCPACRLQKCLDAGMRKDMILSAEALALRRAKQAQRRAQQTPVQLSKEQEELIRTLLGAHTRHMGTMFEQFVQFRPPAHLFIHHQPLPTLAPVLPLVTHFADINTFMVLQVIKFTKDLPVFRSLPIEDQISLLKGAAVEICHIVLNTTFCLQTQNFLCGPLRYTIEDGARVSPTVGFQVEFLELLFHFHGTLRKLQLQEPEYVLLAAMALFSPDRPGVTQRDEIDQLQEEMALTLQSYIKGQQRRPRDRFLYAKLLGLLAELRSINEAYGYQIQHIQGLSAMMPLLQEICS
Sequence of Luciferin 4-monooxygenase (Photinus pyralis) (P08659 whole entry, looked up): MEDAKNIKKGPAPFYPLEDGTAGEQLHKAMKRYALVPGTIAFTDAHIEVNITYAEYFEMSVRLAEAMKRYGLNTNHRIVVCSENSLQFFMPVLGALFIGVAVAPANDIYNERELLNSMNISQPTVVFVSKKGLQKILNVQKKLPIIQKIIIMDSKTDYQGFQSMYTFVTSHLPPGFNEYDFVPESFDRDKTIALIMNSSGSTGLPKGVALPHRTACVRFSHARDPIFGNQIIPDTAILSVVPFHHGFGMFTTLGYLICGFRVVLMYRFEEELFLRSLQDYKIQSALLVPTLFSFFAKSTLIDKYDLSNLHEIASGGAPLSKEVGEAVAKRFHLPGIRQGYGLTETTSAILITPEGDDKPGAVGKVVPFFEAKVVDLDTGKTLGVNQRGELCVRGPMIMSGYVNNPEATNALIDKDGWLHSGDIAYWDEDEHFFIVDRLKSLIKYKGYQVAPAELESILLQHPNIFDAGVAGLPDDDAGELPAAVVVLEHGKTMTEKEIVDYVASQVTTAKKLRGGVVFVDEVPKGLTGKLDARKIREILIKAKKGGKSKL

As for `O=C(c1ccccc1)c1cccc(O)c1`, the molecule was classed as inactive in assay [1], in assay [2], in assay [3], in assay [4], in assay [5] and in [6]. Also, the molecule was called inactive in assay [10], in assay [11], in [12], in assay [14], in assay [15] and in [16]. In addition, the molecule was called inactive in assay [17]. For the same molecule, the Potency result in assay [7], in [8], in assay [9] and in assay [13] was “inactive” in each case.
As to `CCNC(=O)C(C)OC(=O)Nc1ccccc1` (stereo unspecified), the molecule was classed as inactive in [1], in assay [2], in [3], in assay [4], in assay [5] and in assay [6]. Further, the call in assay [10], in assay [11], in [12], in assay [14], in assay [15] and in assay [16] was inactive. Besides, the molecule was classed as inactive in assay [17]. Also, the Potency result in [7], in [8], in [9], in assay [18] and in assay [13] was “inactive” each time.
In the case of `CCCCOCCCC`, the molecule was classed as inactive in assay [1], in assay [2], in assay [3], in assay [4], in [5] and in assay [6]. Moreover, the result in [10], in assay [11], in assay [14], in [15], in assay [16] and in assay [17] was inactive. The Potency result in assay [7], in assay [9], in assay [18], in assay [13] and in assay [19] was “inactive” in each case.
With `Cc1nc2ccc(Cl)cc2[nH]1`, the call in assay [2], in assay [3], in assay [4], in [5], in assay [6] and in assay [10] was inactive. Also, the call in assay [11], in [12], in assay [14], in assay [15], in [16] and in assay [17] was inactive. Besides, the Potency result in assay [7], in [8], in assay [9], in assay [18] and in [13] was “inactive” each time.
For `c1coc(Cn2cccc2)c1`, the result in assay [1], in [2], in assay [3], in assay [4], in assay [5] and in assay [6] was inactive. The molecule was called inactive in assay [10], in assay [11], in [12], in assay [14], in assay [15] and in assay [16]. The result in [17] was inactive. Besides, the Potency entry in assay [7], in assay [8], in [9] and in assay [13] was “inactive” throughout.
As for `CCCCc1ccc(Cl)cc1`, the outcome in assay [1], in assay [2], in assay [3], in assay [4], in [5] and in assay [6] was inactive. The molecule was classed as inactive in assay [10], in assay [11], in [15] and in assay [17]. The Potency result in assay [7], in [8], in assay [9], in assay [18] and in assay [13] was “inactive” throughout.
`CC(=O)SCC(CC(=O)c1ccc(C)cc1)C(=O)O` (stereo unspecified): the molecule was classed as inactive in [1], in assay [2], in assay [3], in assay [4], in assay [5] and in assay [6]. Further, the outcome in [10], in assay [11], in assay [12], in assay [15] and in assay [17] was inactive. In addition, the Potency result in assay [7], in [8], in [9] and in [18] was “inactive” each time. Further, the Potency in assay [13] was 27.5 µM (active).
On to `CCCCN1C(=O)c2ccccc2C1=O`, for which the molecule was called inactive in assay [1], in [2], in assay [3], in assay [4], in assay [5] and in assay [6]. Also, the molecule was classed as inactive in assay [10], in assay [11], in [12], in assay [14], in [15] and in assay [16]. Besides, the molecule was classed as inactive in [17]. In addition, the Potency result in assay [7], in assay [9], in assay [18], in assay [13] and in assay [19] was “inactive” throughout.
Regarding `C/C=C/C(=O)CCCC`, the outcome in assay [1], in assay [2], in [3], in assay [4], in [5] and in assay [6] was inactive. The result in assay [10], in [11], in [12], in assay [14], in assay [15] and in assay [16] was inactive. Moreover, the molecule was classed as inactive in assay [17]. Moreover, the Potency entry in assay [7], in assay [8], in [9], in assay [13] and in assay [19] was “inactive” in each case.
In the case of `Cc1ccc(S(=O)(=O)NC(=O)NN2CC3CCCC3C2)cc1` (stereo unspecified), the result in assay [2], in assay [3], in assay [4], in [5], in assay [6] and in assay [10] was inactive. The outcome in assay [11], in [12], in [14], in assay [15], in assay [16] and in assay [17] was inactive. The Potency entry in assay [7], in assay [8], in [9], in assay [18] and in assay [13] was “inactive” each time.
As for `COc1cc(OC)cc(OC)c1`, the molecule was called inactive in assay [2], in assay [3], in assay [4], in assay [5], in assay [6] and in assay [10]. Further, the molecule was classed as inactive in assay [11], in assay [12], in assay [15], in assay [16] and in assay [17]. Also, the Potency result in [7], in assay [8], in assay [9], in assay [18] and in assay [13] was “inactive” in each case.
